Screening data from PubChem BioAssay.
HP1b chromo inh: HTS for Inhibitors of HP1-beta Chromodomain Interactions with Methylated Histone Tails; AlphaScreen HP1-beta / biotin-H3K9me3 peptide binding; actives 0.56% (n = 390,000); Potency, µM (series often up to 114 µM), for the others: at the highest dose activity change, negative = inhibition, actives largely listed as inhibitors; Chromobox protein homolog 1 (Homo sapiens), P83916; AID 540317, 2011; note: nearly all actives have a fitted effect of over 70% in size
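HP1-beta protein (50 nM final) preincubated 30 min at room temperature with biotinylated H3(1-18)K9me3 peptide (50 nM) in PBS pH 7.4, 0.01% Tween-20, then compound added for 30 min. AlphaScreen streptavidin donor/nickel chelate acceptor beads (10 ug/mL final), 30 min dark, luminescence read.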
BAZ2B block: qHTS Assay for Inhibitors of BAZ2B; Bromodomain adjacent to zinc finger domain protein 2B (Homo sapiens), Q9UIF8; AlphaScreen BAZ2B-H3K14Ac peptide displacement; Potency, µM (doses to about 114 µM), for the others: at the top dose activity change, negative = inhibition, most hits filed as inhibitors; actives 4.4% (n = 360,000); AID 504333, 2011; note: % is set by controls: 0 for no effect and ±100 for the full control effect; nearly all actives have a fitted effect of over 60% in size
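BAZ2B (50 nM) with biotin-H3(5-23)K14Ac peptide (50 nM) in PBS pH 7.4, 0.01% Tween-20, preformed 30 min, then compound 30 min at room temperature; top concentration 110uM. AlphaScreen streptavidin donor/nickel chelate acceptor beads (10 ug/mL final), 20 min dark, signal read.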
L3MBTL1 block: qHTS Assay for the Inhibitors of L3MBTL1; Lethal(3)malignant brain tumor-like protein 1 (Homo sapiens), Q9Y468; AlphaScreen L3MBTL1–H3K9me1 peptide binding; Potency, µM (top dose mostly 57.1 µM), without a hit: at the highest dose activity, negative = inhibition, usual class: inhibitors; actives 0.66% (n = 230,000); note: % is set by controls: 0 for no effect and ±100 for the full control effect; nearly all actives have a fitted effect of over 60% in size
Target sequence (Q9Y468 whole entry, looked up): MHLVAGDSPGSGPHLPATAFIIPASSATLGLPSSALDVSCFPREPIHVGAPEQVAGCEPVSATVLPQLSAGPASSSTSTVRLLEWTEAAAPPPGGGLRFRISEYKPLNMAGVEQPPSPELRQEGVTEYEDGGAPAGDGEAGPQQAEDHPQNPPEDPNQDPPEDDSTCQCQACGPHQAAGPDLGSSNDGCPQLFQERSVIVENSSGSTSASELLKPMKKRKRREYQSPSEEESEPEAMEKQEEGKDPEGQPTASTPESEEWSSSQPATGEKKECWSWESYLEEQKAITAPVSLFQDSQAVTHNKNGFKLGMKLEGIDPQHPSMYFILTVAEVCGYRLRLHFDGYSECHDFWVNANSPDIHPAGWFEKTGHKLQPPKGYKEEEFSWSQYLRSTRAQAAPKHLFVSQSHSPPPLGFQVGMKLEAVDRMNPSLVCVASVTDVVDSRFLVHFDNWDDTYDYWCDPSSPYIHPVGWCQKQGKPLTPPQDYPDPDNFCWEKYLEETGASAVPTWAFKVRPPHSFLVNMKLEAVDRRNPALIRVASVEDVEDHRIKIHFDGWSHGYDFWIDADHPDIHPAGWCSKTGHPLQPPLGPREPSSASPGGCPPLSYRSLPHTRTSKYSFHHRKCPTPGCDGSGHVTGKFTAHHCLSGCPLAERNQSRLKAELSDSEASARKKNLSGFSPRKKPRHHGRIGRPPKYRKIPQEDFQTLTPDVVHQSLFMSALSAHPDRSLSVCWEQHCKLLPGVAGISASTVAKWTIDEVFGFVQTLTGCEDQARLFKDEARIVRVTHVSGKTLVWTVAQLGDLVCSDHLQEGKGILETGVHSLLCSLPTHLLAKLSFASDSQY
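AlphaScreen proximity signal between nickel-chelate acceptor and streptavidin donor beads (final 10 ug/mL) reports binding of 50 nM L3MBTL1 to 75 nM biotin-H3 K9me1 peptide; complex incubated with compounds 30 min at room temperature; cefsulodin titration as control.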
JMJD2A Tudor: qHTS Assay for Inhibitors of JMJD2A-Tudor Domain; Lysine-specific demethylase 4A (Homo sapiens), O75164; AlphaScreen JMJD2A-Tudor / H3K4me3 peptide binding; Potency, µM (titrated, usually from 114 µM), for the others: at the top dose activity change, negative = inhibition, actives largely listed as inhibitors; actives 4.4% (n = 390,000); AID 504339, 2011; note: % is set by controls: 0 for no effect and ±100 for the full control effect; nearly all actives have a fitted effect of over 50% in size
G9a inh: qHTS Assay for Inhibitors of Histone Lysine Methyltransferase G9a. Histone-lysine N-methyltransferase EHMT2 (Homo sapiens), Q96KQ7. G9a H3K9 monomethylation, AlphaScreen, 2 h. Potency, µM (highest dose often 102 µM), inactives show at the top dose activity, negative = inhibition, hits mostly inhibitors. actives 8.8% (n = 350,000); note: % is set by controls: 0 for no effect and ±100 for the full control effect; nearly all actives have a fitted effect of over 75% in size
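Signal arises when biotinylated H3K9 peptide, once monomethylated, bridges streptavidin donor and antibody-captured acceptor beads. Enzyme at 20 nM was preincubated 15 min with test compounds; peptide 500 nM and SAM 20 uM then reacted for 2 h.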
The depositor's hits bear a star; ? = inconclusive; / = no result given; ! = a repeat was not active; [ ] = dose if it differs, or a comment. Sampled rows, rich in hits. Any-hit rate of the full collection: about 11%. Calls come from the whole dose curve; as a rule, active = well fitted inhibition curve with a large enough effect; inconclusive = small, poorly fitted or top-dose-only effect; inactive = no such curve, though single readings can be large or run the other way. Potency is the fitted concentration of half-maximal effect.

SMILES	HP1b chromo inh	BAZ2B block	L3MBTL1 block	JMJD2A Tudor	G9a inh
COC1CCCCC1Nc1cc(C)cc(C)c1 (stereo not drawn)	18µM*	35µM*	/	18µM*	14µM*
Cn1c(SCC(=O)c2ccc3c(c2)OCCO3)nnc1C(F)(F)F	25%	-32%	-15%	-26%	56µM*
O=C(c1ccco1)N1CCN(Cc2nnc(-c3ccccc3F)o2)CC1	-4%	2%	/	?	71µM*
CCN(CC)c1ccc(NC(=O)CCCOc2cccc(C)c2)cc1	?	1%	/	10µM*	9%
CCCOC(=O)CSc1nnc(-c2ccccc2)o1	52%	25%	/	23%	-3%[59 µM]
O=C(O)c1cc(-c2ccc(-c3c(-c4ccc5c(c4)OCO5)noc3-c3ccsc3)cc2)nc2ccccc12	-2%	?	-17%	89µM*	56µM*
COc1cc(/C=C2\SC(=S)N(N3CCOCC3)C2=O)ccc1O	136%	-4%	/	-20%	20%[59 µM]
CC(C)C(=O)NC(c1cccc([N+](=O)[O-])c1)c1ccc2cccnc2c1O (stereo not drawn)	29%	25µM*	?	?	/
O=C1NCCCC2c3cc(O)c4ccccc4c3OC12N1CCCCC1 (stereo not drawn)	/	?	-17%	/	3.5µM*
COc1ccc(C(=O)/C=C/c2ccccc2)c(OC)c1	27%	5%	5%	-5%	15%[59 µM]
CC1=NN(c2cccc(F)c2)C(=O)/C1=C/c1ccc(N(C)C)cc1	-2%	-26%	-1%	-17%	-16%
COCCn1c(=O)cnc2cnc(OC)nc21	/	/	/	/	-1%[0.501 µM]
Cc1ccc(NC(=O)N2CCN(Cc3ccc4c(c3)OCO4)CC2)cc1	1%	5%	/	-10%	23%[12.7 µM]
CCC1(C)CC(=O)N(c2ccc(C(=O)O)c(O)c2)C1=O (stereo not drawn)	16%	-36%	3%	-35%	50µM*
CCOC(=O)CC(c1ccc([N+](=O)[O-])cc1)n1c(C)ccc1C (stereo not drawn)	?	45µM*	-4%[11.4 µM]	-34%	?
Cc1ccc(-c2csc(=S)[nH]2)cc1	4%	?	/	-34%	13µM*
O=C(Nc1ccccc1N1CCCC1)C1CCN(S(=O)(=O)c2ccccc2C(F)(F)F)CC1	20%	-31%	?	?	35µM*
Cc1ccc(/C=N/N(C)C2=NS(=O)(=O)c3ccccc32)o1	/	22%	-12%	/	40µM*
CCCOc1ccc(NC(=O)CC2C(=O)N(c3ccccc3)C(=O)N2Cc2ccc(F)cc2)cc1 (stereo not drawn)	11%	-8%	/	-14%	-11%[59 µM]
O=C(OCC(=O)N1CCN(C(=O)c2ccco2)CC1)c1cc(-c2ccco2)nc2ccccc12	32µM*	20µM*	8.9µM*	40µM*	/
Oc1ccc(Br)cc1/C=N/N1CCN(Cc2ccccc2)CC1	-20%	?	-9%	?	12%[0.501 µM]
CCOC(=O)c1c(C)c(C(=O)NCc2ccco2)c(C)n1Cc1ccccc1	-31%	?	-1%	35µM*	?
O=C(NCc1n[nH]c(=S)n1-c1ccccc1)c1ccc(S(=O)(=O)N2CCOCC2)cc1	10%	-4%	-3%	7.1µM*	?
COC(=O)C1=C(C)N(CC(C)C)C(=O)C1	28%	7%	/	-6%	40µM*
COc1cc(OC)cc(C(=O)OCC(=O)Nc2ccc(N3CCCCC3)cc2)c1	30%	-6%	/	0%	10µM*
SMILES	HP1b chromo inh	BAZ2B block	L3MBTL1 block	JMJD2A Tudor	G9a inh
CC(C)OC(=O)c1cc(NC(=O)C2C3C=CC(O3)C2C(=O)O)cc(C(=O)OC(C)C)c1 (stereo not drawn)	73%	?	/	?	50µM*
CCOC(=O)c1sc2ccccc2c1S(=O)(=O)Nc1ccc(CC)cc1	65%	35%	/	-11%	?
COc1cc(-c2nnc(NC(=O)c3ccc(S(=O)(=O)N4CCOCC4)cc3)o2)cc(OC)c1OC	/	6%	8%	/	-42%
Cc1ccc(CCC(=O)Nc2ccc(C#N)cc2)o1	33%	-38%	/	-3%	40µM*
CCOc1ccc(OCc2cccc(C(=O)Nc3ccc(CN4CCCCC4)cc3)c2)cc1	?	?	-11%	?	20µM*
Nn1c(SCC(=O)Nc2ccc(N3CCOCC3)cc2)nnc1-c1ccccc1F	22%	6%	-2%	-5%	-13%[2.33 µM]
CC(C)C(=O)Nc1nc2c(ncn2[C@H]2CC(O)[C@@H](CO)O2)c(=O)[nH]1 (stereo partly drawn)	9%[57 µM]	/	/	8%[57.1 µM]	/
CC1CCCN(S(=O)(=O)c2ccc(C(=O)Nc3nnc(C4=COCCO4)o3)cc2)C1 (stereo not drawn)	/	79µM*	/	/	/
COc1ccccc1NC(=O)Cn1c(=O)n(CC2CCC(C(=O)NCCc3ccccc3)CC2)c(=O)c2ccccc21 (stereo not drawn)	18%	0%	/	-16%	-1%[59 µM]
COC(=O)c1[nH]c2ccccc2c1NC(=O)CN1CCN(c2cccc(Cl)c2)CC1	17%	-23%	-13%	-29%	8%
CCCN(C(=O)Cc1nc(N)n[nH]1)C1(C(=O)Nc2ccccc2C)CCCCC1	20%	45µM*	?	?	5%[12.7 µM]
CCNc1ncc2nc(C)c(=O)n(C)c2n1	/	/	/	/	8%[0.501 µM]
Cc1ccc(C2C(C(=O)c3sc(C)nc3C)=C(O)C(=O)N2CCN(C)C)o1 (stereo not drawn)	10%	13%	-1%	-31%	45µM*
O=C(CCC(=O)c1ccc(Cl)cc1)OCn1nnc2ccccc2c1=O	38%	/	7%	-7%	/
O=C(O)CCc1ccc(-c2ccccc2)n1-c1cccc(Br)c1	-22%	?	/	?	16µM*
CC1Cc2cc(/C(O)=C3/C(=O)C(=O)N(CCCn4ccnc4)C3c3ccco3)ccc2O1 (stereo not drawn)	-6%	?	0%	32µM*	?
CCOC(=O)C1=C(C)N=c2s/c(=C/c3cccc([N+](=O)[O-])c3O)c(=O)n2C1c1ccc(OC)cc1OC (stereo not drawn)	7.1µM*	5µM*	?	11µM*	7.1µM*
O=C(c1ccccc1)N1CCN(C(=O)c2ccc([N+](=O)[O-])cc2)CC1	29%	-4%	3%	3%	0%[59 µM]
N#CNc1nc(O)cc(=O)[nH]1	32%	-10%	?	-28%	50µM*
CCC(C(=O)NCc1ccco1)n1nc(-c2ccc(OC)cc2)ccc1=O (stereo not drawn)	-32%	50µM*	-27%	?	?
COc1ccc(CNC(=O)C[C@H]2C[C@H](C(=O)N3CCCCC3)[C@@]3(CCc4ccccc4)c4[nH]c5ccc(Cl)cc5c4CCN3C2=O)cc1OC	15%	/	-4%	?	/
CSCCC(NS(=O)(=O)c1ccccc1F)C(=O)NCc1ccncc1 (stereo not drawn)	22%	0%	8%	-8%	1%
CCc1ccc(OCCn2c(CCNC(=O)C3CCCCC3)nc3ccccc32)cc1	23%[57 µM]	/	/	-15%[57.1 µM]	/
